Measurements from PubChem BioAssay (NCI).
About 79,000 compounds went through this panel and 15% of them were active in at least one assay; those are over-represented in the sample as a whole. Activity calls are given as the source filed them. No stated cut-off is given here; in the data, active means growth inhibition above about 70%; inactive means the rest.

Legend:
[1] = NCI Yeast Anticancer Drug Screen. Data for the rad52 strain (AID 147);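 further: 0% = growth of vehicle-treated control cultures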; settings: S. cerevisiae rad52 mutant growth inhibition, active compounds read high
Procedure, shortened: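 Growth of repair-deficient yeast cells was compared between compound-treated and vehicle-treated cultures to give percent inhibition.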

[2] = NCI Yeast Anticancer Drug Screen. Data for the wt1 strain (AID 149);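 further: 0% = growth of vehicle-treated wt1 cultures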; settings: S. cerevisiae wt1 strain (SPY 50644) growth inhibition, active compounds read high
Procedure, shortened: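 Each compound is tested on wt1 yeast and the loss of growth versus vehicle gives the inhibition value.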

[3] = NCI Yeast Anticancer Drug Screen. Data for the rad50EPP+ strain (AID 151);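 further: 0% = growth of vehicle-treated control cultures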; settings: S. cerevisiae rad50 mutant strain, active compounds read high
Procedure, shortened: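 Measured: growth inhibition of rad50EPP+ yeast. Reference: vehicle-treated controls. Screen uses strains with defined genetic alterations in DNA damage repair or cell cycle control.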

[4] = NCI Yeast Anticancer Drug Screen. Data for the mgt1 strain (AID 153); settings: S. cerevisiae mgt1 mutant growth inhibition, active compounds read high
Procedure, shortened: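 Compounds were applied to mgt1 mutant yeast, and growth was then compared against vehicle-treated control cultures to give percent inhibition.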

[5] = NCI Yeast Anticancer Drug Screen. Data for the rad50 strain (AID 155);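 further: 0% = growth of vehicle-only cultures of the same strain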; settings: S. cerevisiae rad50 strain growth inhibition, active compounds read high
Procedure, shortened: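 Vehicle-treated cultures provide the reference for the growth inhibition reported for compound-exposed, repair-deficient yeast.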

[6] = NCI Yeast Anticancer Drug Screen. Data for the mec2-1 strain (AID 157); settings: S. cerevisiae mec2-1 strain, active compounds read high
Procedure, shortened: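 Compounds were applied to mec2-1 yeast cells. Their growth was then compared with that of vehicle-treated cultures to give growth inhibition.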

[7] = NCI Yeast Anticancer Drug Screen. Data for the rad14 strain (AID 159);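 further: 0% = growth of vehicle-treated control cultures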; settings: S. cerevisiae rad14 strain growth inhibition, active compounds read high
Procedure, shortened: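 Inhibition of growth is reported for a repair-deficient yeast mutant following compound treatment, calculated relative to cultures that received vehicle.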

[8] = NCI Yeast Anticancer Drug Screen. Data for the sgs1 mgt1 strain (AID 161);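 further: 0% = growth of cultures given vehicle only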; settings: S. cerevisiae sgs1 mgt1 strain, active compounds read high
Procedure, shortened: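 Growth of a repair-deficient yeast mutant was monitored after compound treatment and expressed as inhibition relative to vehicle-treated cultures.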

[9] = NCI Yeast Anticancer Drug Screen. Data for the CLN2oe strain (AID 163);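 further: 0% = growth of vehicle-only control cultures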; settings: S. cerevisiae CLN2oe strain, active compounds read high
Procedure, shortened: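 Cells of an engineered yeast line with disturbed cell-cycle regulation are treated with compound. Inhibition of growth is then calculated relative to the vehicle-treated reference.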

[10] = NCI Yeast Anticancer Drug Screen. Data for the cln2 rad14 strain (AID 165);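 further: 0% = growth equal to vehicle treated cultures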; settings: S. cerevisiae cln2 rad14 strain, active compounds read high
Procedure, shortened: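 Strain: cln2 rad14 yeast, altered in cell cycle control and DNA damage repair. Read-out: growth inhibition vs vehicle.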

[11] = NCI Yeast Anticancer Drug Screen. Data for the bub3 strain (AID 167); settings: S. cerevisiae bub3 mutant strain, active compounds read high
Procedure, shortened: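 Mutant yeast screening strain plus compound; vehicle-treated cultures serve as the 0% inhibition reference.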

[12] = NCI Yeast Anticancer Drug Screen. Data for the wt2 strain (AID 169); settings: S. cerevisiae wt2 strain growth inhibition, active compounds read high
Procedure, shortened: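 Growth of compound-treated yeast is measured and expressed as inhibition relative to vehicle-only controls.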

[13] = NCI Yeast Anticancer Drug Screen. Data for the mlh1 strain (AID 171);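 further: 0% = growth of vehicle-treated control cultures of the same strain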; settings: S. cerevisiae mlh1 strain growth inhibition, active compounds read high
Procedure, shortened: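 Test agents were incubated with yeast bearing a defined DNA damage repair or cell cycle control alteration; values are growth inhibition normalised to vehicle-treated cultures.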

[14] = NCI Yeast Anticancer Drug Screen. Data for the mlh1 rad18 strain (AID 175); settings: S. cerevisiae mlh1 rad18 strain growth inhibition, active compounds read high
Procedure, shortened: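 A repair-deficient yeast strain is exposed to test compound, and growth is scored relative to vehicle-treated controls.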

[15] = NCI Yeast Anticancer Drug Screen. Data for the rad18 strain (AID 177); settings: S. cerevisiae rad18 mutant growth inhibition, active compounds read high
Procedure, shortened: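 DNA-repair-defective yeast; compound treatment; growth inhibition scored against vehicle.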

[16] = NCI Yeast Anticancer Drug Screen. Data for the sgs1 strain (AID 173);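 further: 0% = growth of vehicle-only control cultures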; settings: S. cerevisiae sgs1 mutant, active compounds read high
Procedure, shortened: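 Strain with an altered DNA repair or cell cycle pathway exposed to compound. Growth then measured. Value = inhibition versus vehicle control.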

[17] = at 5.0 µM (retest, dose inferred, filed as 0.5)
[18] = at 50.0 µM (retest, dose inferred, filed as 5.0)

Measured: growth inhibition

COc1cc(NCCCCNCC(C)(C)C)c2ncccc2c1
inactive: [1]; at 1.2 µM -3% | [1]; at 3.7 µM 1% | [1]; at 11.0 µM 8% | [1]; at 33.0 µM 14% | [1]; at 100.0 µM 26% | [2]; at 1.2 µM -2% | [2]; at 3.7 µM 1% | [2]; at 11.0 µM 4% | [2]; at 33.0 µM 0% | [2]; at 100.0 µM 1% | [3]; at 1.2 µM -8% | [3]; at 3.7 µM -12% | [3]; at 11.0 µM -16% | [3]; at 33.0 µM -19% | [3]; at 100.0 µM -17% | [4]; at 1.2 µM 0% | [4]; at 3.7 µM 3% | [4]; at 11.0 µM 6% | [4]; at 33.0 µM 14% | [4]; at 100.0 µM 2% | [5]; at 1.2 µM -5% | [5]; at 3.7 µM 1% | [5]; [17] 11% | [5]; at 11.0 µM 6% | [5]; at 33.0 µM 10% | [5]; [18] 25% | [5]; at 50.0 µM 59.9% | [5]; at 100.0 µM 35% | [6]; at 1.2 µM -3% | [6]; at 3.7 µM -4% | [6]; [17] -3% | [6]; at 11.0 µM 0% | [6]; at 33.0 µM 2% | [6]; [18] 16% | [6]; at 50.0 µM 18% | [6]; at 100.0 µM 13% | [7]; at 1.2 µM -1% | [7]; at 3.7 µM 8% | [7]; at 11.0 µM 29% | [7]; at 33.0 µM 32% | [7]; at 100.0 µM 28% | [8]; [17] 1% | [8]; [18] 28% | [8]; at 50.0 µM 51.8% | [9]; at 1.2 µM 0% | [9]; at 3.7 µM 2% | [9]; at 11.0 µM 12% | [9]; at 33.0 µM 25% | [9]; at 100.0 µM 39% | [10]; [17] 5% | [10]; [18] 33% | [10]; at 50.0 µM 51.6% | [11]; at 1.2 µM -2% | [11]; at 3.7 µM -2% | [11]; [17] 3% | [11]; at 11.0 µM 0% | [11]; at 33.0 µM 19% | [11]; [18] 20% | [11]; at 100.0 µM 37% | [12]; at 1.2 µM -1% | [12]; at 3.7 µM -1% | [12]; at 11.0 µM 3% | [12]; at 33.0 µM 5% | [12]; at 100.0 µM 5% | [13]; at 1.2 µM -3% | [13]; at 3.7 µM -1% | [13]; at 11.0 µM 5% | [13]; at 33.0 µM 12% | [13]; at 100.0 µM 16% | [14]; [17] -1% | [14]; [18] 31% | [14]; at 50.0 µM 37.1% | [15]; at 1.2 µM -5% | [15]; at 3.7 µM 0% | [15]; at 11.0 µM 7% | [15]; at 33.0 µM 8% | [15]; at 100.0 µM 16%
active: [11]; at 50.0 µM 70.9%

O=C1c2ccccc2N2OC3(N4CCCC4)CCCCC3C12c1ccccc1 (stereo unspecified)
active: [1]; at 100.0 µM 98% | [2]; at 100.0 µM 98% | [3]; at 100.0 µM 99% | [4]; at 100.0 µM 98% | [5]; at 50.0 µM 84.6% | [5]; at 100.0 µM 97% | [6]; at 100.0 µM 98% | [7]; at 100.0 µM 98% | [8]; at 50.0 µM 74.7% | [9]; at 100.0 µM 98% | [11]; [18] 92% | [11]; at 50.0 µM 79.7% | [11]; at 100.0 µM 98% | [12]; at 100.0 µM 88% | [13]; at 100.0 µM 98% | [16]; at 100.0 µM 98% | [15]; at 100.0 µM 98%
inactive: [1]; at 1.2 µM -4% | [1]; at 3.7 µM 1% | [1]; at 11.0 µM 10% | [1]; at 33.0 µM 17% | [2]; at 1.2 µM 6% | [2]; at 3.7 µM -9% | [2]; at 11.0 µM 16% | [2]; at 33.0 µM 36% | [3]; at 1.2 µM -33% | [3]; at 3.7 µM -38% | [3]; at 11.0 µM -28% | [3]; at 33.0 µM 35% | [4]; at 1.2 µM -18% | [4]; at 3.7 µM -7% | [4]; at 11.0 µM -24% | [4]; at 33.0 µM -13% | [5]; at 1.2 µM 5% | [5]; at 3.7 µM -5% | [5]; [17] -35% | [5]; at 11.0 µM 7% | [5]; at 33.0 µM 19% | [5]; [18] -14% | [6]; at 1.2 µM -19% | [6]; at 3.7 µM -7% | [6]; [17] 1% | [6]; at 11.0 µM -25% | [6]; at 33.0 µM -1% | [6]; [18] 23% | [6]; at 50.0 µM 24.9% | [7]; at 1.2 µM -23% | [7]; at 3.7 µM -20% | [7]; at 11.0 µM -27% | [7]; at 33.0 µM -17% | [8]; [17] -9% | [8]; [18] -18% | [9]; at 1.2 µM -9% | [9]; at 3.7 µM -12% | [9]; at 11.0 µM -10% | [9]; at 33.0 µM 4% | [10]; [17] 16% | [10]; [18] 33% | [10]; at 50.0 µM 1.8% | [11]; at 1.2 µM -19% | [11]; at 3.7 µM -13% | [11]; [17] -6% | [11]; at 11.0 µM -2% | [11]; at 33.0 µM 40% | [12]; at 1.2 µM -18% | [12]; at 3.7 µM -17% | [12]; at 11.0 µM -14% | [12]; at 33.0 µM -8% | [13]; at 1.2 µM -46% | [13]; at 3.7 µM -44% | [13]; at 11.0 µM -41% | [13]; at 33.0 µM -10% | [16]; at 1.2 µM -1% | [16]; at 3.7 µM 5% | [16]; at 11.0 µM 7% | [16]; at 33.0 µM 61% | [14]; [17] -33% | [14]; [18] 35% | [14]; at 50.0 µM 18.8% | [15]; at 1.2 µM -9% | [15]; at 3.7 µM -7% | [15]; at 11.0 µM -7% | [15]; at 33.0 µM 15%
